High-throughput results deposited in PubChem by National Center for Advancing Translational Sciences (NCATS).
The list is not random: actives were taken first. Their share in the collection is about 19%.
HT1080-NT tox: kills 2HG-producing HT-1080-NT fibrosarcoma cells. HT-1080-NT fibrosarcoma viability, CellTiter-Glo ATP luminescence, 48 h. Potency, µM (top dose mostly 46.1 µM), inactives show at the highest dose activity, negative = less viability, most hits filed as cytotoxic. actives 1.6% (n = 360,000). AID 686970;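 note: NT is the 2HG producing partner of a matched IDH1 knockdown line; potency is the fitted concentration of half-maximal effect; 0% = DMSO-treated cells and -100% = media-only wells without cells; nearly all actives have a fitted effect of over 55% in size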
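HT-1080-NT; 750 cells/well; 5% FBS RPMI; 48 h compound, 37 degrees C; CellTiter-Glo luminescence; curve fitting and curve-class assignment.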
TDP1 cell noCPT: qHTS for Inhibitors of human tyrosyl-DNA phosphodiesterase 1 (TDP1): qHTS in cells in absence of CPT; DT40 Tdp1-/- hTDP1 cells, no CPT, ATP luminescence, 48 h; Potency, µM (doses to about 46.2 µM), for inactives: top-dose activity change, negative = growth inhibition, hits mostly inhibitors; actives 15% (n = 420,000); AID 686978, 2013; note: potency is the fitted concentration of half-maximal effect; nearly all actives have a fitted effect of over 55% in size
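Compound effects on proliferation are scored in DT40 Tdp1-/-;hTDP1 cells in the absence of CPT. ATP levels (CellTiter-Glo luminescence) are recorded after a ≥48 hr, 37 °C incubation.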
HT1080 IDH1KD tx: HT-1080 IDH1 knockdown cell toxicity (counter line); HT-1080 IDH1 knockdown viability, ATP luminescence, 48 h; Potency, µM (series often up to 46.1 µM), inactives show top-dose activity, negative = toxicity, actives largely listed as cytotoxic; actives 2% (n = 360,000); AID 686971;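 note: potency is the fitted concentration of half-maximal effect; 0% = DMSO wells and -100% = cell-free medium wells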
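IDH1KD HT-1080 cells, 750/well, RPMI + 5% FBS; compound pinned after 2 h settling; 48 h, 37 °C; CellTiter-Glo luminescence; % activity normalised to DMSO and no-cell wells; curves fitted, classed by r2 and efficacy.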
TDP1 cell CPT: DT40-hTDP1 cell growth loss with CPT; Potency, µM (top dose mostly 46.2 µM), for inactives: at the highest dose activity change, negative = growth inhibition, usual class: inhibitors; actives 12% (n = 420,000); AID 686979; chicken DT40 Tdp1-/-;hTDP1 cells + 20 nM CPT, ATP luminescence, 48 h; note: potency is the fitted concentration of half-maximal effect; nearly all actives have a fitted effect of over 55% in size
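Cell growth measured by CellTiter-Glo luminescence after a minimum 48 h, 37 C compound exposure with 20 nM CPT in Tdp1-knockout DT40 cells stably expressing hTDP1, seeded 400/well; qHTS titration format.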
IL-1B inflam inh: inflammasome signaling inhibition, IL-1 beta readout | THP-1 LPS/ATP IL-1B secretion, AlphaLISA, 16 h; active compounds read low | activity change, % at 57.5 µM | actives 4.7% (n = 360,000); in the data active = activity change below about -50%; inconclusive = mostly about -30% to -49%
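Secreted IL-1B measured by AlphaLISA bead assay after 16 h compound exposure of THP-1 cells; compounds (final up to 57.5 uM) added 1 h before LPS (250 ng/mL) and ATP (1.25 mM) stimulation; lower signal means less secretion.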
Active calls of the source: *; ? = inconclusive; / = not tested or not shown; ! = not active in a repeat; [ ] = remark or other dose. Unless noted, calls come from the whole dose curve; as a rule, active = well fitted curve in the direction sought with a large enough effect; inconclusive = small, poorly fitted or top-dose-only effect, or another doubt; inactive = no such curve, though single readings can be large; an effect the other way counts as inactive or inconclusive. Unless noted, % is set by controls: 0 for no effect and ±100 for the full control effect.

SMILES	HT1080-NT tox	TDP1 cell noCPT	HT1080 IDH1KD tx	TDP1 cell CPT	IL-1B inflam inh
COc1cc(OC)cc(-c2cc3nc4c(c(N5CCN(c6ncccn6)CC5)n3n2)CCCC4)c1	11.5%	23.1µM*	0.0%	?	-10.8
Cc1ccc(C(=O)NCC(=O)OCC(=O)N(CC(C)C)c2c(N)n(Cc3ccccc3)c(=O)[nH]c2=O)s1	7.7%	-5.9%	2.1%	12.1%	7.6
CN(C#N)c1nc(N2CCOCC2)nc(N2CCOCC2)n1	10.4%	?	6.9%	?	-0.4
C/C(=N/OC(=O)C1CC1c1ccccc1)c1ccccc1 (centres undefined)	-7.6%	6.2%	-0.1%	?	7.0
CCC(Sc1nc2c(sc3ccccc32)c(=O)n1CCc1ccc(OC)c(OC)c1)C(=O)N(CC)CC (centres undefined)	/	5.8µM*	/	6.51µM*	/
CC[C@]12c3[nH]c4ccc(Cl)cc4c3CCN1C(=O)[C@@H](CC(=O)NC(C)(C)C)C[C@@H]2C(=O)N1CCN(C(=O)c2ccco2)CC1	-3.6%	18.4µM*	-8.4%	14.6µM*	-3.3
C=CCn1c(-c2ccc(C)cc2)nc2ccccc21	-8.1%[9.24 µM]	20.6µM*	?	14.6µM*	-17.0
COC(=O)c1ccc2c(c1)C(C)(C)C(/C=C/c1ccc(OC)c(OC)c1OC)=[N+]2C	11.6µM*	0.651µM*	11.6µM*	0.82µM*	-116.5*
Cn1c(=O)[nH]c(=O)c2c1nc(N1CCCCC1)n2CC(O)COc1ccc([N+](=O)[O-])cc1 (centres undefined)	-4.8%	?	-8.3%	?	40.8
O=C(/C=C/c1ccc(OC(F)F)cc1)Nc1cccc(S(=O)(=O)NC2=NCCCCC2)c1	-4.8%	?	-14.7%	?	-80.9*
CC(C)(C)c1ccc(-c2noc(CCC(=O)N3CCOCC3)n2)cc1	-10.5%	18.4µM*	-2.9%	?	22.5
COCCn1nnnc1C(C(C)C)N(Cc1ccccc1)Cc1cc2cc(OC)ccc2[nH]c1=O (centres undefined)	?	16.4µM*	?	?	-55.8*
Clc1cccc(CN2CCCCCC2)c1	-2.6%	-12.6%	3.8%	-6.0%	3.4
CCC(C)[C@H]1CNC(=S)N1CCc1cc(C(F)(F)F)cc(C(F)(F)F)c1 (some centres undefined)	-2.8%	20.6µM*	-2.3%	?	-55.5*
COc1ccc(OC)c(NC(=O)C2CCCN(S(=O)(=O)c3ccc4[nH]c(=O)ccc4c3)C2)c1 (centres undefined)	/	23.1µM*	/	?	/
CCOC(=O)Nc1ccc(NCc2ccc(F)cc2)nc1N	?	16.4µM*!	?	?	-14.7
O=C(NC1CC(=O)N(c2ccccc2)C1)c1ccc(S(=O)(=O)N2CCCCC2)cc1 (centres undefined)	/	-20.8%	/	-24.8%	/
C[C@@H]1C[C@@H]2OC(=O)[C@]3(C)[C@H]2[C@@H](OC3(C)O)[C@]2(C)C(=O)C=C[C@H]12 (some centres undefined)	-14.0%	?	1.0%	18.4µM*	-90.3*
CCCCC1CCC(C(=O)N(CCOC)c2c(N)n(CCCC)c(=O)[nH]c2=O)CC1 (centres undefined)	8.0%	?	1.3%	?	-2.6
Fc1ccc2[nH]c3c(NCc4ccco4)ncnc3c2c1	/	8.91µM*	/	7.08µM*	/
CN(Cc1ccco1)c1ncnc2ccc(-c3ccccc3Cl)cc12	/	?	/	20.6µM*	/
Cc1c(OCC(=O)C(C)(C)C)ccc2c(-c3ccccc3)cc(=O)oc12	3.1%	16.4µM*	-5.7%	?	-63.5*
CCOC(=O)CCCCCC(=O)Nc1ccc2c(c1)C(=O)N([C@H](C)CO)C[C@H](C)[C@H](CN(C)C(=O)C1CCCCC1)OCCCC[C@@H](C)O2	-4.1%	20.6µM*	-0.6%	?	20.3
COc1cc(=O)n2c(c1C(=O)NCc1ccco1)CCN(C(=O)c1ccc(C)c(C)c1)CC2	/	-4.9%	/	-17.2%[9.04 µM]	/
COc1cccc(NC(=O)C(Cc2ccccc2)NS(=O)(=O)c2ccc3c(c2)c(=O)n(C)c(=O)n3C)c1 (centres undefined)	/	?	/	-19.7%	/
Cc1cc(-c2ccc(S(=O)(=O)Nc3cccc(C(F)(F)F)c3)s2)on1	/	?	/	20.6µM*	/
CC(=O)N1N=C(c2ccc(Br)cc2)CC1c1cccc([N+](=O)[O-])c1 (centres undefined)	-26.1%	?	-16.9%	?	-10.7
C=C1C(=O)CC2=C1[C@](Cc1ccc(F)cc1)(C(=O)OC)N(C(=O)c1ccccc1)C2	?	20.6µM*	?	18.4µM*	-6.1
